# Reference: a collection of fitness landscapes (doi:10.1038/s41467-024-54723-y)
# In all, about 18,000 sequences were measured (“TetR repression strength (sort-seq, GFP reporter)”: median about 0.23, highest 2% from about 0.68 on). The entries come from a sample that favours the highest values as a whole.
# Target: TetR (class B, Tn10) (UniProt P04483)
# Assay: TetR repression strength (sort-seq, GFP reporter) (relative to tetO2 = 1); higher = stronger repression
# Conditions: E. coli
# Procedure, shortened: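 Repression strength was calculated by subtracting the read-weighted mean bin from the top bin index plus one and dividing by the unaltered operator's value. The plasmid library was low-copy in E. coli SIG10-MAX, with eight randomized operator positions between a constitutive promoter and sfGFP and constitutive TetR. Cultures grew 5 h at 37 °C in LB containing 50 µg/mL chloramphenicol before 10^6 cells were sorted by FACS into 13 fluorescence bins, each sequenced on Illumina. Three independent transformations were averaged for members having ≥30 reads in all replicates and a CV ≤0.5.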
# Sequence of TetR (class B, Tn10) (P04483 whole entry): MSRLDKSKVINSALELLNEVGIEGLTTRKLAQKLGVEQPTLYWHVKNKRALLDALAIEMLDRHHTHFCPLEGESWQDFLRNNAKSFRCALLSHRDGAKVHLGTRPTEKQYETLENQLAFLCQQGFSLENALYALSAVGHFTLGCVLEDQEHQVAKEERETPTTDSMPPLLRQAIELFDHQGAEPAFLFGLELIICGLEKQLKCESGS
row,Sequence,TetR repression strength
1,TCCCATCTAGTGAGTGAGA,0.316
2,TCCCAGTGAGTTCGCGAGA,0.402
3,TCCCAATGAGTTCGTGAGA,0
4,TCCCTGTGAGTGATAGAGA,0.456
5,TCCCCTGGAGTTGGGGAGA,1.09
6,TCCCTATTAGTGAGAGAGA,0.631
7,TCCCGTGGAGTTTCTGAGA,0.0476
8,TCCCATACAGTCGTAGAGA,0.0752
9,TCCCTGATAGTCTTGGAGA,0.231
10,TCCCGAGTAGTTAAGGAGA,0.21
11,TCCCGTGAAGTGAGCGAGA,0.888
12,TCCCGATGAGTTAAGGAGA,0.797
13,TCCCTTGTAGTTGAAGAGA,0.148
14,TCCCCGTGAGTCAGAGAGA,0.963
15,TCCCTTTCAGTTTCAGAGA,0.206
16,TCCCGAGCAGTGAGAGAGA,0.689
17,TCCCTGCTAGTTAGGGAGA,0.181
18,TCCCTATAAGTTACTGAGA,0.711
19,TCCCGCTAAGTGCTAGAGA,0.36
20,TCCCTATCAGTAAGTGAGA,0.545
21,TCCCGCTAAGTTCCTGAGA,0.792
22,TCCCTGTTAGTTAGAGAGA,0.452
23,TCCCGATGAGTTAGGGAGA,0.296

row,Sequence,TetR repression strength
1,TCCCGACTAGTGATAGAGA,0.632
2,TCCCCTAAAGTACAGGAGA,0.0737
3,TCCCCCACAGTGGATGAGA,0.294
4,TCCCGTTCAGTTGCTGAGA,0.512
5,TCCCTAACAGTGTTCGAGA,0.305
6,TCCCCATTAGTCGCGGAGA,0.241
7,TCCCTACAAGTCATCGAGA,0.309
8,TCCCAAGAAGTTGCGGAGA,0.21
9,TCCCTGTCAGTTGGAGAGA,0.36
10,TCCCGGCAAGTTTTTGAGA,0.238
11,TCCCTCTCAGTGCTTGAGA,0.661
12,TCCCAGGGAGTAGGGGAGA,0.204
13,TCCCTATCAGTGTCAGAGA,0.958
14,TCCCGCATAGTACCTGAGA,0.562
15,TCCCTATCAGTGCTTGAGA,0.701
16,TCCCCTCAAGTCGAGGAGA,0.125
17,TCCCTTTTAGTGCATGAGA,0.711
18,TCCCTATCAGTAACTGAGA,0.474
19,TCCCAGTAAGTATCGGAGA,0.221
20,TCCCTATGAGTTCCCGAGA,0.289
21,TCCCACCAAGTACAGGAGA,0.186
22,TCCCTGATAGTTTTCGAGA,0.301
23,TCCCTGGTAGTTAGAGAGA,0.821

row,Sequence,TetR repression strength
1,TCCCGTTTAGTGGGTGAGA,0.306
2,TCCCTGTCAGTGCTCGAGA,0.534
3,TCCCCCCGAGTCGACGAGA,0.239
4,TCCCGGTTAGTTACGGAGA,0.211
5,TCCCTGGTAGTGGAGGAGA,0.101
6,TCCCGATAAGTCGTCGAGA,0.0276
7,TCCCGCGTAGTCCGCGAGA,0.172
8,TCCCGATAAGTGGCTGAGA,0.523
9,TCCCGGGGAGTGACTGAGA,0.143
10,TCCCTAGGAGTTAGGGAGA,0.979
11,TCCCTACCAGTGATCGAGA,0.593
12,TCCCGGACAGTTGGAGAGA,0.299
13,TCCCGTGTAGTAGGAGAGA,0.17
14,TCCCACTCAGTTAGGGAGA,0.268
15,TCCCTATCAGTGGGCGAGA,0.541
16,TCCCCAAAAGTTTGTGAGA,0.0341
17,TCCCCGCGAGTGACAGAGA,0.569
18,TCCCGGACAGTGTGTGAGA,0.2
19,TCCCGGATAGTAGCGGAGA,0.329
20,TCCCCTTCAGTGAAGGAGA,0.702
21,TCCCAGTCAGTTGAAGAGA,0.858
22,TCCCCGAGAGTGCTGGAGA,0.252
23,TCCCCAAGAGTCTTGGAGA,0.193

row,Sequence,TetR repression strength
1,TCCCCTTGAGTATGTGAGA,0.409
2,TCCCTTTGAGTGCATGAGA,0.403
3,TCCCAGTCAGTGACAGAGA,0.416
4,TCCCGTCAAGTGGATGAGA,0.109
5,TCCCTTTCAGTATGGGAGA,0.422
6,TCCCATGGAGTCGGTGAGA,0.0966
7,TCCCCTTCAGTCCCAGAGA,1.12
8,TCCCTTTCAGTTTCGGAGA,0.422
9,TCCCGATAAGTCAGTGAGA,0.747
10,TCCCTTACAGTCTACGAGA,0.405
11,TCCCTGTCAGTCACCGAGA,0.664
12,TCCCTCACAGTCAGTGAGA,0.302
13,TCCCGGTAAGTAACGGAGA,0.201
14,TCCCTATCAGTGAGAGAGA,0.948
15,TCCCGGAGAGTATCAGAGA,0.893
16,TCCCAGCTAGTGATTGAGA,0.306
17,TCCCCATCAGTGATAGAGA,0.966
18,TCCCAATGAGTCAATGAGA,0.207
19,TCCCCGCCAGTCCAGGAGA,0.104
20,TCCCTTGTAGTCGGGGAGA,0.938
21,TCCCTATGAGTAAAAGAGA,0.24
22,TCCCTGTCAGTAATCGAGA,0.535
23,TCCCGGTCAGTCACCGAGA,0.669

row,Sequence,TetR repression strength
1,TCCCCTATAGTATAGGAGA,0.0691
2,TCCCTCCAAGTGGGAGAGA,0.14
3,TCCCTTTCAGTGACTGAGA,0.435
4,TCCCGGAAAGTTGTGGAGA,0.275
5,TCCCAATCAGTCAAAGAGA,0.676
6,TCCCTCCCAGTGATAGAGA,0.561
7,TCCCCCGCAGTGCATGAGA,0.385
8,TCCCTAACAGTGAAAGAGA,0.575
9,TCCCCCCGAGTAAGTGAGA,0.278
10,TCCCGCAGAGTGTAGGAGA,0.191
11,TCCCGAGTAGTGGAGGAGA,0.155
12,TCCCAAGTAGTTGGTGAGA,0.774
13,TCCCACCAAGTGAGGGAGA,0.324
14,TCCCTCTCAGTTACTGAGA,0.703
15,TCCCTGTCAGTTGGCGAGA,0.874
16,TCCCTTAAAGTATTCGAGA,0.311
17,TCCCGGACAGTCGACGAGA,0.0556
18,TCCCGTGTAGTGTTAGAGA,0.24
19,TCCCTGCTAGTAGGAGAGA,0.415
20,TCCCTTTCAGTAGAGGAGA,1.01
21,TCCCTTCTAGTTAAGGAGA,0.283
22,TCCCCTTGAGTTACCGAGA,0.307
23,TCCCATTCAGTGATCGAGA,0.731

row,Sequence,TetR repression strength
1,TCCCAGTGAGTCCATGAGA,0.163
2,TCCCTTTCAGTTTGGGAGA,0.925
3,TCCCGCGGAGTCCTCGAGA,0.294
4,TCCCAGAGAGTTAGCGAGA,0.557
5,TCCCCGAAAGTCATAGAGA,0.452
6,TCCCAGTCAGTAGGCGAGA,0.16
7,TCCCCTGTAGTGTTTGAGA,0.396
8,TCCCGTCGAGTGAAGGAGA,0.311
9,TCCCAAAGAGTGGAGGAGA,0.388
10,TCCCTCACAGTGGTAGAGA,0.157
11,TCCCGCCTAGTAGGCGAGA,0.391
12,TCCCTATCAGTGGTAGAGA,1.01
13,TCCCGAGCAGTGGCAGAGA,0.286
14,TCCCTACAAGTGCCGGAGA,0.202
15,TCCCGTGTAGTTGCAGAGA,0.976
16,TCCCATCTAGTGGGGGAGA,0.318
17,TCCCTATAAGTAGGAGAGA,0.228
18,TCCCACGGAGTGTGGGAGA,0.15
19,TCCCTGCGAGTGGGGGAGA,0.264
20,TCCCCGCCAGTAAAAGAGA,0.389
21,TCCCAAGCAGTGAAAGAGA,0.367
